Screens deposited in PubChem BioAssay by several laboratories.
The list is not random: actives were taken first. Their share in the collection is about 4.9%.
HSF1 inhib: HSF1 inhibition; 300,000 tested, 0.77% active; activity change, negative = inhibition, % at 7.5 µM (by protocol); NIH3T3-HGL HSE-luciferase, MG132-induced, luminescence 8 h; stronger effect = lower value; AID 2098;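 active = more than half of replicate wells show activity change below -50%, luminescence cut by over half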;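 note: luciferase reports HSF-1 transcriptional activity via heat shock element; 0% = median of DMSO wells and -100% = zero luminescence signal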
Platelet DG rel: modulates dense granule release in human platelets; human platelet-rich plasma, SFLLRN dense granule ATP release, luminescence; inhibition, %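 (compounds screened at 7.5 µM in platelet-rich plasma)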; 300,000 tested, 0.22% active; AID 1663;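 active = mean replicate score, as percent of positive control, at or above 50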
HSF1 activator: increases HSF-1 driven luciferase reporter signal; activation, % at 9 µM; NIH3T3-HGL HSF-1 luciferase reporter, MG132, 8 h; 100% = twice DMSO control signal; 300,000 tested, 1.7% active;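 active = mean replicate activation of at least 50% with a set share of replicates each reaching 50%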;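 note: 0% = median of the neutral control wells and 100% = twice that signal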
dFosB act: enhances mouse delta FosB homodimer DNA binding; activation, % at 25 µM; purified delta FosB, TAMRA-CDK5 oligo fluorescence polarization; percent of positive-control signal above neutral wells; 340,000 tested, 0.99% active; P13346;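 active = mean activation above about 17%, with every replicate also reaching it, limit read from the data, passing the limit was not always enough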
Target sequence (P13346 whole entry, looked up): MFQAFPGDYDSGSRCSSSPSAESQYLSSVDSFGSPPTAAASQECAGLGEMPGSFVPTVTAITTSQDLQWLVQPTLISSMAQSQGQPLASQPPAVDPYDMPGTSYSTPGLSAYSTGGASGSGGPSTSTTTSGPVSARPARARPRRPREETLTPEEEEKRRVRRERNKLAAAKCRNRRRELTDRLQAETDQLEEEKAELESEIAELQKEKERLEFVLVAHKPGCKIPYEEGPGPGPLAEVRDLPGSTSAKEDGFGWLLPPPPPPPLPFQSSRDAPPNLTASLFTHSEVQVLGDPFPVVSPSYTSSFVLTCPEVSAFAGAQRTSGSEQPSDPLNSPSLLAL
HSP90 refold inh: inhibitors of HSP90 luciferase refolding in rabbit reticulocyte lysate. luciferase refolding luminescence, 3 h. inhibition, % at 5.6 µM. 290,000 tested, 0.91% active;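 active = inhibition above the screen-wide mean plus 3 SD, computed separately per campaign, cut at about 16% in these data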;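 note: 0% = DMSO wells and 100% = 60 µM geldanamycin wells; inhibitors lower the luminescence because luciferase stays unfolded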
MPTP block: permeability transition pore inhibition; isolated mouse mitochondria, Ca2+ swelling absorbance, 30 min; inhibition, % at 10 µM; 360,000 tested, 1.4% active;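 active = inhibition of 50% or more, scaled per plate between neutral and stimulator controls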;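 note: 0% = DMSO wells given calcium and 100% = 1 mM EGTA wells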
* marks the source's active call; other numbers are inactive results.

Screening O=C(NCCN1CCCCC1)Nc1cccc(C(F)(F)F)c1 returned HSF1 inhib 1, Platelet DG rel -1, HSF1 activator -3, dFosB act -3, HSP90 refold inh -6 and MPTP block 1.
`CCOc1ccc(C(=O)N[C@H](C(=O)Nc2ccccc2OC)C(C)C)cc1` gave HSF1 inhib -8, Platelet DG rel 10, HSF1 activator -2, dFosB act -1, HSP90 refold inh -4 and MPTP block 1.
c1ccc2c(NCCc3c[nH]c4ccccc34)c3ccccc3nc2c1 was read as HSF1 inhib 1, Platelet DG rel -7, HSF1 activator 1, dFosB act 123*, HSP90 refold inh -2 and MPTP block 2.
For COc1ccc(-n2c(C)cc(/C=C3\SC(=S)N(Cc4ccco4)C3=O)c2C)cc1 the results were HSF1 inhib 26, Platelet DG rel 14, HSF1 activator inconclusive, dFosB act -12, HSP90 refold inh 1 and MPTP block 2.
For NC(Cc1ccc(Cl)cc1)c1csc(Nc2ccc(C(F)(F)F)cn2)n1 (stereo not given) the results were MPTP block 2.
Cc1cccc(C(c2c(C)nn(-c3ccccc3)c2N)c2c(C)nn(-c3ccccc3)c2N)c1 was read as HSF1 inhib 68, Platelet DG rel 19, HSF1 activator 83*, dFosB act -12, HSP90 refold inh -3 and MPTP block -1.
For Cc1ccc(N=C2SC(C(=O)NCCc3ccccc3)CC(=O)N2C)cc1C (stereo not given) the results were HSF1 inhib 18, Platelet DG rel 3, HSF1 activator 70*, dFosB act -15, HSP90 refold inh -1 and MPTP block -2.
OC(COc1ccc2ccccc2c1Br)Cn1cnc(-c2ccccc2)c1 (stereo not given) was read as HSF1 inhib -82*, Platelet DG rel -6, HSF1 activator -85, dFosB act -1, HSP90 refold inh 1 and MPTP block 1.
`CCOC(=O)CSc1nnc(-c2ccccc2)c(-c2ccccc2)n1` gave HSF1 inhib -82*, Platelet DG rel 4, HSF1 activator -86, dFosB act 1, HSP90 refold inh 1 and MPTP block 0.
Cc1ccc(S(=O)(=O)Nc2ccc3ccccc3c2[N+](=O)[O-])cc1 was read as dFosB act -2 and MPTP block 26.
`Cc1cc(C(=O)CSc2nnc(-c3ccccc3)o2)c(C)n1CC1COc2ccccc2O1` (stereo not given) gave HSF1 inhib 0, Platelet DG rel 6, HSF1 activator -7, dFosB act -10, HSP90 refold inh 16* and MPTP block 1.
Screening CC(C)CNC(=S)N1CCN(C(c2ccccc2)c2ccccc2)CC1 returned HSF1 inhib -4, Platelet DG rel 18, HSF1 activator 20, dFosB act -5, HSP90 refold inh -3 and MPTP block 7.
For CC1(C)CC2(CC(c3ccccc3)Oc3cc(O)ccc32)NC(=S)N1 (stereo not given) the results were HSF1 inhib -4, Platelet DG rel 3, HSF1 activator 8, dFosB act -12, HSP90 refold inh -7 and MPTP block -1.
O=C(CSc1nnc(-c2ccc(F)cc2)c2ccccc12)Nc1ccccc1 was read as HSF1 inhib 54, Platelet DG rel -17, HSF1 activator 83*, dFosB act 5, HSP90 refold inh 4 and MPTP block 0.
For CN(C)CCNc1ccc(CO)c2sc3ccc(O)cc3c(=O)c12 the results were dFosB act 38* and MPTP block 1.
Screening CC(C)CSc1nnc2c(n1)[nH]c1ccccc12 returned HSF1 inhib 22, Platelet DG rel 0, HSF1 activator 59*, dFosB act 0, HSP90 refold inh 0 and MPTP block -1.
O=C(Nc1ccc(C#Cc2ccccc2)cc1)C1CC1 was read as HSF1 inhib 34, Platelet DG rel -1, HSF1 activator 82*, dFosB act -4, HSP90 refold inh -3 and MPTP block 11.
For Cc1cc(C)c(S(=O)(=O)Nc2cccc(/C=C/C(=O)O)c2)c(C)c1 the results were HSF1 inhib 41, Platelet DG rel -12, HSF1 activator 83*, dFosB act -2, HSP90 refold inh -6 and MPTP block 2.
Cn1nnnc1SCC(=O)Nc1nn(-c2ccccc2)nc1C(N)=O was read as HSF1 inhib -3, Platelet DG rel 12, HSF1 activator -11, dFosB act -4, HSP90 refold inh 3 and MPTP block -1.
For O=C1/C(=C\c2ccccc2)CCc2c1[nH]c1ccccc21 the results were HSF1 inhib 59, Platelet DG rel 2, HSF1 activator 109*, dFosB act -14, HSP90 refold inh -4 and MPTP block -1.
COc1cc(/C=C/C(=O)c2ccc3c(c2)OCCO3)cc(Br)c1OCC(=O)N(C)C was read as HSF1 inhib 191, Platelet DG rel 9, HSF1 activator 243*, dFosB act -11, HSP90 refold inh 2 and MPTP block 0.
`COc1ccc(CNC(=O)c2cc(S(=O)(=O)N3CCOCC3)cn2C)cc1` gave HSF1 inhib 6, Platelet DG rel -28, HSF1 activator -8, dFosB act -9, HSP90 refold inh 0 and MPTP block -2.
For O=C(/C=C/[C@H]1O[C@@H](n2ccc(=O)[nH]c2=O)[C@H](O)[C@@H]1O)NCc1cccs1 the results were MPTP block -1.
`Nc1ccccc1-n1cccc1` gave HSF1 inhib -18, Platelet DG rel 5, HSF1 activator -13, dFosB act 1, HSP90 refold inh -1 and MPTP block 1.
COc1cc2c(cc1NC(=O)C(C)Sc1ccc(NC(C)=O)cc1)oc1ccccc12 (stereo not given) was read as HSF1 inhib -60*, Platelet DG rel -9, HSF1 activator -68, dFosB act -8, HSP90 refold inh 2 and MPTP block 7.
`CC(=O)Nc1ccccc1C(=O)N1CCN(Cc2ccccc2)CC1` gave HSF1 inhib -7, Platelet DG rel 3, HSF1 activator -6, dFosB act 1, HSP90 refold inh 2 and MPTP block -2.
Screening CN(C)c1ccc(C(=O)OCC(=O)Nc2ccc(S(N)(=O)=O)cc2)cc1 returned HSF1 inhib -1, Platelet DG rel -6, HSF1 activator 2, dFosB act 82*, HSP90 refold inh 1 and MPTP block 0.
Screening O=C(CN1CCCc2ccccc21)N/N=C/c1ccccc1 returned HSF1 inhib 3, Platelet DG rel -3, HSF1 activator 1, dFosB act -3, HSP90 refold inh 3 and MPTP block 1.
For S=C(c1ccc(-c2cccc(Cl)c2)o1)N1CCCCC1 the results were HSF1 inhib 38, Platelet DG rel 6, HSF1 activator 73*, dFosB act -5, HSP90 refold inh 0 and MPTP block 2.
Screening CCSc1nnc(NC(=O)c2cccnc2Cl)s1 returned HSF1 inhib 18, Platelet DG rel 1, HSF1 activator 55*, dFosB act 1, HSP90 refold inh 1 and MPTP block 0.
